Molecules are shown by their SMILES. Results filed as inconclusive are left out. A number with no mark means an inactive call. The source made the active and inactive calls. Calls come from the whole dose curve; as a rule, active = well fitted cell-killing curve with a large enough effect; inconclusive = small, poorly fitted or top-dose-only effect; inactive = flat fitted curve, though single readings scatter.
% is set by controls: 0 for no effect and ±100 for the full control effect; potency is the fitted concentration of half-maximal effect.

The nature of the test: Cell Viability - LYMP2-006 (AID 978). Note: nearly all actives have a fitted effect of over 60% in size. As to conditions: LYMP2-006 lymphoblastoid cell viability, qHTS; series mostly up to 92.2 µM; activity change, negative = cytotoxicity: at the top concentration. The text has this: NIH Chemical Genomics Center [NCGC]
NIH Molecular Libraries Screening Centers Network [MLSCN]
National Institutes of Environmental Health Sciences [NIEHS]
National Toxicology Program [NTP]
We have developed a 1536-well cell-based assay for quantitative high throughput screening (qHTS) against a number of cell lines to determine in vitro cytotoxicity of small molecules. This particular assay uses a human lymphoblastoid cell line (LYMP2-006) purchased from Coriell Institute for Medical Research.
NCGC Assay Protocol Summary:
The CellTiter-Glo luminescent cell viability assay (Promega) is a homogeneous method to measure the number of viable cells in culture. The end point readout of this assay is based on quantitation of intracellular ATP, an indicator of metabolic activity, using the luciferase reaction. Luciferase catalyzes the oxidation of beetle Luciferin to oxyluciferin and light in the presence of ATP. The luminescent signal is proportional to amount of ATP present.
Using the CellTiter-Glo luminescent cell viability assay, the amount of cellular ATP was measured in the lymphoblastoid cell line with complete culture medium following compound treatment for 24 hours. The assay was performed in opaque white Kalypsys 1536-well plates. In the screen, tetraoctylammonium bromide was used as positive control. Library compounds were measured for their ability to cause acute toxicity in the cell line, as reflected by a decrease in intracellular ATP levels, in a concentration-dependent manner. […] AC50 values were determined from concentration-response data modeled with the standard Hill equation.
qHTS protocol for CellTiter Glo lymphoblastoid cellular assay
[Step] [Parameter] [Value] [Description]
1. Reagent; 5 uL; 2500 lymphoblastoid cells/well
2. Time; 5 hr; 37 C incubation
4. Controls; 23 nL; Tetraoctylammonium bromide 6.4pM to 92 uM
5. Time; 24 hr; 37 C incubation
6. Reagent; 5 uL; CellTiter Glo reagent
7. Time; 30 min; Room Temperature
8. Detection; Luminescence; Viewlux plate reader
Keywords: cell viability, cytotoxicity, lymphoblastoid cell line, luminescence, NTPHTS, NTPHTS_NCGC, NIEHS, DSSTox, MLSMR, MLSCN, NIH Roadmap, qHTS, NCGC
On to `O=C1NC(=O)C(c2ccccc2)(c2ccccc2)N1`, for which the “activity change, negative = cytotoxicity” value was -6.03%.
The same measure, in the same setting: with `O=c1[nH]cnc2c1ncn2[C@H]1CC[C@@H](CO)O1` the figure was 0.387%.
Same read-out and setting: as for `CCCCC1C(=O)N(c2ccccc2)N(c2ccccc2)C1=O`, the figure is -6.32%; as for `O=c1c(-c2ccc(O)cc2)coc2cc(O)ccc12`, -24.5%.
Still for that read-out and setting: as for `CC(=O)c1ccc(S(=O)(=O)NC(=O)NC2CCCCC2)cc1`, the figure is 0.422%; as for `CCCNC(=O)NS(=O)(=O)c1ccc(Cl)cc1`, -1.63%; as for `CC(=O)O[C@]1(C(C)=O)CC[C@H]2[C@@H]3C=C(Cl)C4=CC(=O)[C@@H]5C[C@@H]5[C@]4(C)[C@H]3CC[C@@]21C`, -16.4%.
As for `O=c1c(O)c(-c2ccc(O)cc2)oc2cc(O)cc(O)c12`, the “activity change, negative = cytotoxicity” value is -7.41%.
Turning to `CN(C)CCC(c1ccccc1)c1ccccn1` (stereo not drawn), the “activity change, negative = cytotoxicity” value is -14.4%.
As for `CC1=C(/C=C/C(C)=C/C=C/C(C)=C/C(=O)Nc2ccc(O)cc2)C(C)(C)CCC1`, the Potency was 50.1 µM (active).
As to `CCn1cc(C(=O)O)c(=O)c2ccc(C)nc21`, the “activity change, negative = cytotoxicity” value was -6.57%.
On the same count and under the same terms, as for `O=C(O)Cc1cccc2ccccc12`, the figure is 1.4%.
With `CC/C(=C(\c1ccccc1)c1ccc(OCCN(C)C)cc1)c1ccccc1`, the Potency was 50.1 µM (active).

Source of the values: PubChem BioAssay (NCATS).
